Test results: PubChem BioAssay (NCI)
This is part of a sample that, as a whole, favours compounds with a hit. Of some 83,000 tested, about 20% had one in any assay.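 Values shown are percent growth following 48 h exposure of cells in 96-well plates to a single concentration of compound; below 10 was considered active.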 Values without a mark were called inactive. Activity calls are given as the source filed them.

Key:
Test in all cases: NCI-60 one-dose screen, 48 h (100 = growth as untreated, 0 = no growth, -100 = all killed)
Conditions in all cases: 10 µM unless noted
RPMI-8226 leukemia = test system: RPMI-8226 leukemia
OVCAR-8 ovarian = test system: OVCAR-8 ovarian
OVCAR-5 ovarian = test system: OVCAR-5 ovarian
OVCAR-4 ovarian = test system: OVCAR-4 ovarian
SK-OV-3 ovarian = test system: SK-OV-3 ovarian
IGROV1 ovarian = test system: IGROV1 ovarian
OVCAR-3 ovarian = test system: OVCAR-3 ovarian
HS 578T breast = test system: HS 578T breast
NCI/ADR-RES ovarian = test system: NCI/ADR-RES ovarian
T-47D breast = test system: T-47D breast
BT-549 breast = test system: BT-549 breast
MDA-MB-435 melanoma = test system: MDA-MB-435 melanoma
SW-620 colon = test system: SW-620 colon
MCF7 breast = test system: MCF7 breast
HCT-116 colon = test system: HCT-116 colon
HCC-2998 colon = test system: HCC-2998 colon
KM12 colon = test system: KM12 colon
SR leukemia = test system: SR leukemia

SMILES	growth (RPMI-8226 leukemia)	growth (OVCAR-8 ovarian)	growth (OVCAR-5 ovarian)	growth (OVCAR-4 ovarian) [%]	growth (SK-OV-3 ovarian)	growth (IGROV1 ovarian)	growth (OVCAR-3 ovarian)	growth (HS 578T breast) [%]	growth (NCI/ADR-RES ovarian)	growth (T-47D breast)	growth (BT-549 breast)	growth (MDA-MB-435 melanoma)	growth (SW-620 colon)	growth (MCF7 breast)	growth (HCT-116 colon)	growth (HCC-2998 colon)	growth (KM12 colon)	growth (SR leukemia)
COc1cc(/C=C/C(=O)C(C(=O)/C=C/c2ccc(OC(=O)CCNc3nnc(C)s3)c(OC)c2)C(=O)CCNc2nnc(C)s2)ccc1OC(=O)CCNc1nnc(C)s1	-75.2% (active)	7.54% (active)	37.1%	35.9	45.4%	-37.6% (active)	2.15% (active)	18.2	31.8%	41.4%	-44% (active)	-27.5% (active)	-19.5% (active)	8.2% (active)	-31.6% (active)	-46.7% (active)	-39.2% (active)	
CCOc1cc(/C=C/C(=O)C(C(=O)/C=C/c2ccc(OC(=O)CNc3nnc(C)s3)c(OCC)c2)C(=O)CNc2nnc(C)s2)ccc1OC(=O)CNc1nnc(C)s1	-68.3% (active)	2.17% (active)	-11.7% (active)	23.1	43.6%	-53.7% (active)	11.3%	10.1	7.78% (active)	68.2%	-56.2% (active)	-8.14% (active)	-64.8% (active)	-6.02% (active)	-77.7% (active)	-64.8% (active)	-64.4% (active)	
COc1cccc(/C=C2\Cc3ccccc3C2=O)c1	98.6%	97.2%	111%	101	101%	99.3%	110%	111	105%	100%	103%	96.7%	104%	58.8%	96.3%	105%	95.2%	
CN(C)CCC(=O)Nc1ccc(-n2cc(-c3cccc(NC(=S)Nc4cccc(-c5cn(-c6ccc(NC(=O)CCN(C)C)cc6)nn5)c4)c3)nn2)cc1		97.3%			115%	85.5%	94.6%	137	113%	69.1%	81.6%	110%	17.4%	5.07% (active)	26.7%	101%	56.3%	25.9%
BrC1CC(Br)c2c1c1c(c3c2C(Br)CC3Br)C(Br)CC1Br (stereo unspecified)	92.9%	85.2%	99.2%	106	102%	-20.2% (active)	150%	93.6	91%	91.8%	125%	103%	83%		80.9%	87.5%	129%	
O=C1/C=C/[C@@H](O)[C@@H]2C[C@@H](O)C[C@H]2/C=C/CCC[C@H](CO)O1	37.4%	35.4%	52.8%	26.2	50.7%	49.9%	-2.9% (active)	35.5	15.9%	32.5%	20.1%	18.5%	10.5%	-2.04% (active)	2.08% (active)	-22.5% (active)	2.96% (active)	
CCOC(=O)N1CCC(N=C2CSc3nnc(-c4cc(C(F)(F)F)cc(C(F)(F)F)c4)n3N2)CC1	29%	22.2%	25.6%	25.1	41.4%	44.1%	28.5%	21.5	14.1%	34%		24.9%	36.2%	13.6%	-10.9% (active)		34.5%	
Cc1ccc2nc(-c3ccc(N(C)C)c(Br)c3)cn2c1	71%	93.8%	92.6%	115	94.4%	-8.76% (active)	103%	83.2	78.2%	109%	71.4%	63.4%	100%		33%	100%	95.4%	
C[C@]12CC[C@H](O)CC1=CC[C@@H]1[C@@H]2CC[C@]2(C)C(c3cccnc3)=CC[C@@H]12			92.3%	49.7	87.8%	43.5%	56.1%	13.6	49.9%	55.6%	59.5%	19.8%	72.7%	61.4%	58.7%	74.6%	52.8%	0.438% (active)
CCOC(=O)Nc1ccc2c3c(cccc13)-c1ccccc1-2			63.6%	48.5	62.7%		-19.8% (active)	16.6	7.96% (active)	58.7%	26.1%	-9.66% (active)	14.9%	15.8%	16.6%	41.2%	18.3%	13.6%
COc1cccc(-c2nc(-c3ccc(N)cc3)co2)c1	89.5%	85.8%	115%	109	118%	-0.817% (active)	82%	115	92.8%	105%	110%	93.3%	113%	98.9%	91.5%	122%		
C(#Cc1ccccc1C#Cc1ccccn1)c1ccc(OCCCCCCOc2ccc(C#Cc3ccccc3C#Cc3ccccn3)cc2)cc1	5% (active)	47.6%	85.4%	46.5	80.9%	-48.8% (active)	35.5%	72.7	40%	36.5%	39.6%	25.6%	62.6%		38.4%	58.8%	37.1%	
FC(F)(F)c1cc(-c2nnc3n2N=C(N2CCCC2)CS3)cc(C(F)(F)F)c1	95%	74.4%	106%	102	21%	87%	53.6%	46.8	80.2%	64%		96.8%	95.9%	95.3%	42.5%		89.2%	
O=C1/C(=C/c2cccc(Cl)c2)CCc2ccccc21	22.3%	91.1%	111%	100	114%	94%	104%	110	100%	101%	102%	96.6%	56.4%	50.5%	93%	102%		
Cc1ccc(S(=O)(=O)N2CCN(C(=O)CSc3nc4ccc(C)cc4[nH]3)CC2)cc1	108%	74.5%	117%	107	114%		111%	126	107%	99.8%	106%	109%	102%		103%	122%		
O=C(Nc1nc2ccc(OC(F)(F)F)cc2s1)c1ccc(F)cc1		17.8%	43%	25.5	4.63% (active)	31.1%	-37.8% (active)	38.6	6.2% (active)	-10.8% (active)	39.2%	15.1%	13.3%	-0.0548% (active)	-28% (active)	3.77% (active)	2.23% (active)	
[N-]=[N+]=NCc1cccc(/C(O)=C/C(=O)C(=O)O)c1	90.7%	79.4%	63.5%	94.9	107%		126%	82.6		86.6%	113%	140%	94.9%	98.6%	91.3%	88.5%	97.4%	
COc1cc(/C=C/C(=O)CC(=O)/C=C/c2ccc(OC(=O)C3C4CC5CC(C4)CC3C5)c(OC)c2)ccc1OC(=O)C1C2CC3CC(C2)CC1C3 (stereo unspecified)	112%	97.2%		105	110%	33.3%	118%	129	107%	99.4%	108%	112%	113%	110%	93%	98.8%	107%	
CCN(CC)c1ccc(C(=C2C=CC(=[N+](CC)Cc3cccc(S(=O)(=O)O)c3)C=C2)c2ccc(N(CC)Cc3cccc(S(=O)(=O)O)c3)cc2)cc1	-43.1% (active)		68.2%	67.1	85.3%	16.1%	14.2%	71.9	92.6%	8.92% (active)	46.6%	41.5%	22.9%	52.1%	3.12% (active)	21%	3.78% (active)	
